Reference: PubChem BioAssay AID463173 (ICCB-Longwood Screening Facility, Harvard Medical School, 2010)
The whole screen tested about 52,000 compounds, of which about 1,700 (3.3%) were called active. The list comes from a sample in which actives are over-represented; it also holds similar structures and randomly drawn compounds. Values without a mark were called inactive. Cut-off read from the data, not from the text of the source: active = survival mostly below about 52% (no sharp cut-off); inactive = mostly above about 56%.

What follows are compounds tested on Wild type (assay: S. aureus survival, RN4220 and DeltatarO strains – OD600, teichoic acid synthesis inhibitors, primary screen (AID 463173)). Details: S. aureus RN4220 wild type/DeltatarO growth, OD600, 18 h, hits give low values, screened at 18.75 µg/mL (by protocol).

| Compound | survival |
| --- | --- |
| Cc1cccc(NC(=O)CN2C(=O)C(c3ccc(F)cc3)=NC23CCCCCC3)c1C | 73% |
| CC1=C(C(=O)Nc2ccccc2)C(c2ccccc2Cl)n2ncc(C(=O)Nc3cccc(C)c3)c2N1 (stereo not given) | 72% |
| O=C(Nc1ncn[nH]1)C(F)(F)C(F)F | 108% |
| Cc1c(-c2cccc(NC(=O)Nc3ccccc3)c2)nc2ncccn12 | 64% |
| CCCN1Cc2cccc(C(=O)Nc3ccc(C(C)=O)cc3)c2C1=O | 89% |
| Cc1ccc(CSc2nc3ccncc3n2Cc2nc(-c3ccc(Cl)cc3)oc2C)cc1 | 68% |
| Cc1ccc(OC(=O)c2cc(-c3ccc(Cl)cc3)on2)c(C)c1 | 93% |
| CC1CCN(c2nc3ccc(C(=O)N4CCN(c5ccccc5)CC4)cc3s2)CC1 | 64% |
| CC(C)(C)OC(=O)N1CCC(c2nnc(SCc3cccc(Cl)c3)o2)CC1 | 0% (active) |
| Cc1ccc(-c2cc(C(F)(F)F)n3nc(C(=O)Nc4sc5c(c4C#N)CCC(C)C5)cc3n2)cc1 (stereo not given) | 70% |
| Cc1oc(-c2cccc(Cl)c2)nc1CN1CCCC(C(=O)NCc2ccc(Cl)cc2)C1 (stereo not given) | -1% (active) |
| CC(C)Cn1c(=O)c2sccc2n2c(CCCC(=O)NCC(C)c3ccccc3)nnc12 (stereo not given) | 96% |
| O=S(=O)(c1ccccc1)c1nc(-c2cccs2)oc1SCc1ccc(F)cc1 | 61% |
| Cc1ccc(NC(=O)N2CCC(CN3CCC(C)CC3)CC2)cc1F | 82% |
| COc1ccc(-c2nnc(SCC(=O)Oc3cc(C)ccc3C)o2)cc1 | 86% |
| Cc1ccc(CSc2cn(CC(=O)N3CCCCC3)c3ccccc23)cc1 | 90% |
| Cc1oc(-c2cccc(Cl)c2)nc1CN1CCCC(C(=O)NCc2ccc(F)cc2)C1 (stereo not given) | 64% |
| Cc1ccc(-c2nc3cccc(C)n3c2Nc2ccc3c(c2)OCO3)o1 | 22% |
| Cc1ccc(-c2cn3c(n2)sc2cc(C(=O)NCCCN4CCCCCC4)ccc23)cc1 | -1% (active) |
| Cc1ccc2oc(C(=O)Nc3nc(-c4ccc(F)cc4)ns3)c(C)c2c1 | 87% |
| CCOc1ccc(OCC)c(NC(=O)c2csc3c2CCCC3)c1 | -1% (active) |
| CCc1ccc(C(=O)CC2(O)C(=O)N(CCc3ccccc3)c3ccc(Cl)cc32)cc1 (stereo not given) | 5% (active) |
| CCN(C(=O)CSc1nc(-c2ccccc2)no1)c1ccccc1 | 85% |
| O=C(NCc1ccccc1)c1ccc2oc(=O)n(Cc3ccccc3)c2c1 | 71% |
| Cc1ccc(NC(=O)Nc2ccc3nc(N4CCN(C)CC4)cc(C)c3c2)cc1C | 73% |
